# Test results as given in PubChem BioAssay (NCATS).
# Records with an inconclusive call do not appear. Where a call stands in place of a potency, no number is given. Activity calls are given as the source filed them. The call rests on the fitted dose curve; in most records, active means well fitted cell-killing curve with a large enough effect; inconclusive means small, poorly fitted or top-dose-only effect; inactive means flat fitted curve, though single readings scatter.
# Test: A2780 Cisplatin Sensitive Ovarian Cancer Cell Toxicity qHTS against the NCATS CANVASS Library (AID 1347353); further: nearly all actives have a fitted effect of over 60% in size
# Settings: A2780 ovarian cancer viability, ATPLite luminescence, 72 h; series mostly up to 46.1 µM
# Excerpt: Natural products and their derivatives continue to be wellsprings of nascent therapeutic potential. However, many laboratories have limited resources for biological evaluation, leaving their previously isolated or synthesized compounds largely or completely untested. To address this issue, the Canvass library of natural products was assembled (https://tripod.nih.gov/canvass), in collaboration with academic and industry researchers, for quantitative high-throughput screening (qHTS) across a diverse set of cell-based and biochemical assays. The pure (>85% purity by liquid chromatography/mass spectrometry [LC/MS]) Canvass library of 346 natural products were submitted by 45 academic laboratories and companies around the world. We collected pure natural products to circumvent deconvolution and structure elucidation due to time and resource limitations. The library was formatted into 1536-well plates and evaluated in 50 qHTS (in an 11-pnt concentration series) bioassays with broad scope of disease-relevant mechanisms. The resulting data set from 50 different assays was then systematically analyzed to identify overall trends and specific natural products with interesting biological activities. Reported herein are the results of each individual qHTS and their corresponding assay protocol. National Center for Advancing Translational Sciences (NCATS), Rockville, MD National Institute of Health (NIH), Bethesda, Maryland
# Cancer Cell Toxicity protocol 1. In a 1536 well, white solid bottom tissue culture plates (Corning 7494), A2780 cisplatin sensitive ovarian cancer cells were dispensed in each well at a final concentration of 750 cells / well (5uL volume) using the Multidrop Combi (Thermo Fisher Scientific) dispenser. 2. The plates were incubated for 4 hours at 37 degrees C/5% CO2/95% Rh. 3. Compounds were pin transferred (~23nL volume) via Wako Pin-tool (Wako Automation, Richmond VA) equipped with a 1536 pin head. The assay plates were treated with compounds in an 11-pnt concentration series with a final concentration range of […] to 85uM. 4. Bortezomib was used as a single dose control (0.5mM column 4, rows 1 - 32) at a final concentration of 1.9uM and as a 16pnt titration (1mM; 1:2 dilution; 16-points; n = 2; column 3, rows 1 - 32) with final concentration range of 0.1nM - 3.8uM. 5. The assay plates were incubated for 72 hours at 37 degrees C/5% CO2/95% Rh. 6. 4uL ATPLite detection reagent was then added to the plates (columns 2 - 48, rows 1 - 32) and incubated at room temperature for additional 10 min. 7. Luminescence signal was acquired via the ViewLux plate reader (PerkinElmer) using a clear filter, 2 second exposure and 2x binning settings.
# Potency means the concentration at half of the fitted maximal effect.
row,SMILES,Potency
1,CO[C@@H](/C=C/CC/C=C/C(=O)O)[C@@H](O)[C@H](C)/C=C(\C)[C@@H](O)[C@H](C)C(=O)CCCC1CC(=O)NC(=O)C1,inactive
2,CC(=O)N[C@H]1CCN2CCC[C@H]12,inactive
3,CC[C@@H]1CN2CC[C@@]3(O)C(=Nc4cccc(OC)c43)[C@@H]2C[C@@H]1/C(=C\OC)C(=O)OC,inactive
4,CCC(=O)CCCCC[C@@H]1NC(=O)[C@H]2CCCCN2C(=O)[C@H]([C@@H](C)CC)NC(=O)[C@H](Cc2cn(OC)c3ccccc23)NC1=O,1.05 µM (active)
5,CC=C1CN(C=O)[C@H]2C[C@@H]1[C@@H](C(=O)OC)[C@@]13CCOC21Nc1ccccc13 (stereo partly specified),inactive
6,CO[C@H](c1ccccc1)[C@H]1NC(=O)C(C)NC(=O)C(C[C@@H](C)CO)N(C)C(=O)[C@@H](C(O)c2cn(C(C)(C)C3CO3)c3ccccc23)NC(=O)C(C(C)C=C(C)C)NC(=O)C(CC(C)C)N(C)C(=O)C(C(C)C)NC1=O (stereo partly specified),inactive
7,COc1ccc(C23Oc4cc(OC)cc(OC)c4[C@](O)([C@H](c4ccccc4)C2C(=O)NCCCCNC(=O)c2ccccc2)[C@@H]3O)cc1 (stereo partly specified),inactive
8,COC(=O)C1=C2Nc3ccccc3[C@@]23CCN2CC(C(C)=O)C1C[C@H]23 (stereo partly specified),inactive
9,CNCCc1ccccc1,inactive
10,CC1=CC2CC[C@@H]3[C@@H](C)C[C@H](C)[C@@H](C1)N23 (stereo partly specified),inactive
11,CCCC[C@@H]1CC[C@H]2CCCC(CCC)N12 (stereo partly specified),inactive
12,O=C(c1ccccc1O)c1[nH]c(Cl)c(Cl)c1-n1c(C(=O)c2ccccc2O)cc(Cl)c1Cl,3.72 µM (active)
13,CN(C)Cc1c[nH]c2ccccc12,inactive
14,CNCCc1c[nH]c2ccccc12,inactive
15,CCN1C[C@]2(C)CC[C@@H](O)[C@]34C1[C@H](C[C@H]23)C12CCC(CC14)[C@](O)(CO)[C@H]2O (stereo partly specified),inactive
16,NCCc1ccccc1,inactive
17,CCC[C@H]1CC[C@H]2[C@H](C)CCC[C@H]2N1,inactive
18,CNCCc1ccc(O)cc1,inactive
19,C/C=C1/CN2CC[C@]34C(=Nc5ccccc53)[C@@H]2C[C@@H]1[C@H]4C(=O)OC,inactive
20,COc1ccc2c(c1)[nH]c1c(C)nccc12,19.1 µM (active)
21,c1ccc2c3c([nH]c2c1)CNCC3,inactive
22,CO[C@@H](/C=C/CC/C=C/C(=O)O)[C@@H](O)[C@H](C)[C@@H](O)/C(C)=C/[C@H](C)C(=O)CCCC1CC(=O)NC(=O)C1,inactive
23,CCCCC[C@@H]1OC(=O)[C@@H](C)N(C)C(=O)[C@H](CCCCC)OC(=O)C(C)N(C)C(=O)[C@H](CCCCC)OC(=O)[C@@H](C)N(C)C(=O)[C@H](CCCCC)OC(=O)C(C)N(C)C1=O (stereo partly specified),7.43 µM (active)
24,C[C@]12CC(O)C3[C@@H](CCC4C[C@@H](O)CC[C@@]43CO)[C@@]1(O)CCC2C1=CC(=O)OC1 (stereo partly specified),inactive
25,COc1ccc2c3c([nH]c2c1)C(C)=NCC3,inactive
26,CC[N@@+]1([O-])C[C@]2(C)CC[C@@H](O)[C@@]34C5C[C@H]6CC[C@@]5(C(C[C@H]23)C41)[C@H](O)[C@@]6(O)CO (stereo partly specified),inactive
